# High-throughput results deposited in PubChem by National Center for Advancing Translational Sciences (NCATS).
# A selection: hits, their analogues and other compounds. The true share with any hit is near 8.8%.
# HPGD inh – inhibitors of human 15-hydroxyprostaglandin dehydrogenase (HPGD) | P15428 | purified HPGD, NADH fluorescence kinetic, PGE2 substrate | Potency, µM, for the others: at the highest dose activity change, negative = inhibition, usual class: inhibitors | 150,000 compounds, 4.3% hits; active = well fitted inhibition curve with a large enough effect, not every such curve was filed as active; inconclusive = small, poorly fitted or top-dose-only effect, or another doubt; inactive = no such curve, though single readings can be large or run the other way; note: potency is the fitted concentration of half-maximal effect; % is set by controls: 0 for no effect and ±100 for the full control effect
#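 20 nM HPGD preincubated 15 min at room temperature with compound in 50 mM Tris-HCl pH 8, 0.01% Tween 20. Started with 1 mM NAD+ and 30 uM prostaglandin E2; NADH fluorescence (360/450 nm) read 5 times over 30-s intervals, last minus first.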
# LMNA splice mod – modulators of lamin A splicing | HeLa LMNA splicing GFP/RFP minigene ratio, 48 h | Potency, µM (series often up to 46.1 µM), without a hit: at the top dose ratio change, negative = inhibition, hits mostly inhibitors | 200,000 compounds, 0.01% hits; active = well fitted inhibition curve with a large enough effect in the signal ratio, with a control signal flat, not every such curve was filed as active; inconclusive = small, poorly fitted or top-dose-only effect, or effect the other way, or a change in a side signal; the % refers to the signal ratio; note: potency is the fitted concentration of half-maximal effect; % is set by controls: 0 for no effect and ±100 for the full control effect
#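 S3 HeLa stable clones carrying a lamin A-EGFP splicing minigene plus DsRed2 were seeded at 600 cells/well in Opti-MEM with 2% FBS, pin-dosed and incubated 48 h at 37°C. Acumen cytometry (488 nm) gave the GFP/RFP total-intensity ratio.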
# HTT aggregate – inhibitors of mutant huntingtin aggregate formation in PC12 cells | PC12 HttQ103-GFP aggregates, Acumen cytometry, 40 h | Potency, µM (top dose mostly 46.1 µM), for the others: at the highest dose activity change, negative = inhibition, most hits filed as inhibitors | 220,000 compounds, 1.1% hits; note: potency is the fitted concentration of half-maximal effect; % is set by controls: 0 for no effect and ±100 for the full control effect; nearly all actives have a fitted effect of over 60% in size
#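 Aggregate formation scored by laser-scanning cytometer (488 excitation, 500–530 emission) in lysed PC12 cells expressing Q103-GFP after 100 nM tebufenozide induction; library tested in dose series, with ATPLite reagent added in the multiplex.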
# ALDH1A1 inh-1 – blocks purified human ALDH1A1 activity | P00352 | Purified ALDH1A1, NADH fluorescence, propionaldehyde substrate | Potency, µM (series often up to 75.3 µM), for the others: at the highest dose activity, negative = inhibition, usual class: inhibitors | 220,000 compounds, 7.3% hits; active = well fitted inhibition curve with a large enough effect, not every such curve was filed as active; inconclusive = small, poorly fitted or top-dose-only effect, or another doubt; inactive = no such curve, though single readings can be large or run the other way;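 note: potency is the fitted concentration of half-maximal effect; plate controls were no enzyme wells and a reference inhibitor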
# Target sequence (P00352 whole entry, looked up): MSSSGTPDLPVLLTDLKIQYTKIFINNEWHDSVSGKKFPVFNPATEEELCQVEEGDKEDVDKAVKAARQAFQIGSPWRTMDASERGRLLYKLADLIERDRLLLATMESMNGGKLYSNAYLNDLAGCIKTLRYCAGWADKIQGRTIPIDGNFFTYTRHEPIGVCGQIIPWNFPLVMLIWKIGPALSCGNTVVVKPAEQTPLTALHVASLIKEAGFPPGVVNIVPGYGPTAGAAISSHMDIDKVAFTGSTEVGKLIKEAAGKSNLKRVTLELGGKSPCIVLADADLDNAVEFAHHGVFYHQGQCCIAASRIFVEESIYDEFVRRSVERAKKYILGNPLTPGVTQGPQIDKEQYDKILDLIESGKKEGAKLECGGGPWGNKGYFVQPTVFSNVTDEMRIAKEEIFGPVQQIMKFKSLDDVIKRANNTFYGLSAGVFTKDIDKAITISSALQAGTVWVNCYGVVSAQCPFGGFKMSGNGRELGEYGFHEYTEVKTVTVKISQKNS
# HTT ATP protect – cytoprotection in Huntington HTT-Q103 PC12 cell model; 230,000 compounds, 0.14% hits; Potency, µM (doses to about 56.4 µM), for the others: cytoprotection (ATP increase), actives largely listed as activators; PC12 HTT-Q103 induced, cytoprotection, ATP luminescence, 40 h; AID 1471; note: potency is the fitted concentration of half-maximal effect; % of control where 0% means no effect; nearly all actives have a fitted effect of over 45% in size
#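 Cells were plated at 1500 per well in phenol red-free DMEM with 5% equine and 5% calf serum. Tebufenozide (100 nM final) and compounds were added, then ATPlite reagent, and luminescence was read.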
# ALDH1A1 inh-2 – Inhibits human ALDH1A1, confirmation and counter-screen; AID 493210; 90 compounds, 90% hits; Potency, µM (doses to about 57.1 µM), for inactives: top-dose activity change, negative = inhibition, actives largely listed as inhibitors; purified ALDH1A1, NADH fluorescence, propionaldehyde/NAD+; shares compounds with ALDH1A1 inh-1; calls by dose curve
# * = called active by the depositor; u = inconclusive; x = not tested or not shown; [ ] = another dose, or the depositor's remark. Unless noted, calls come from the whole dose curve; as a rule, active = well fitted curve in the direction sought with a large enough effect; inconclusive = small, poorly fitted or top-dose-only effect, or another doubt; inactive = no such curve, though single readings can be large; an effect the other way counts as inactive or inconclusive.
SMILES,HPGD inh,LMNA splice mod,HTT aggregate,ALDH1A1 inh-1,HTT ATP protect,ALDH1A1 inh-2
CCN(CC)C(=O)CN1C(=O)C(=O)c2ccccc21,x,14.2%[46 µM],3.3%[9.22 µM],0.02µM*,-7.3%[10 µM],0.0891µM*
Cc1ccc2c(c1)C(=O)CC1(CCCC1)O2,x,x,-35.9%[9.22 µM],x,12.7%[10 µM],x
O=C(CN1CCN(C2CCCCC2)CC1)Nc1ccccc1-c1ccccc1,0.4%,-6.9%,-13.3%,6.31µM*,-12.5%[10 µM],u
O=C1CC(N2CCN(c3ccccn3)CC2)C(=O)N1c1ccc(F)cc1 (configuration not stated),x,-0.6%[9.22 µM],5.7%,1.9%,-7.6%,x
CCOC(=O)N1CCN(Cc2nc3c(c(=O)n(C)c(=O)n3C)n2Cc2cccc3ccccc23)CC1,-5.6%,u,-9.2%,0.1µM*,-14.9%,0.0398µM*
Cc1ccc(S(=O)(=O)/N=C(/c2ccccc2)N2CCOCC2)cc1,x,x,x,0.4%,x,x
CCc1ccc(NC(=O)C(CC)Sc2nc3cc4c(cc3c(=O)n2Cc2ccco2)OCO4)cc1 (configuration not stated),-8.1%,20.4%,u,0.398µM*,-2.8%[10 µM],0.224µM*
CCOc1ccc(NC(=O)CN2CCN(CC(=O)c3ccc(OCC)cc3)CC2)cc1,-20.3%,9.7%,-6.1%,1.41µM*,-12.5%,4.47µM*
Cc1cc(NC(=O)CSc2nccn2C)no1,x,x,22.3%,7.4%,x,x
O=C1C(=O)N(Cc2ccc(Cl)c(Cl)c2)c2ccccc21,-27.4%,x,x,0.0501µM*,-51.5%,0.0794µM*
CN1CCN(C2=C(NS(=O)(=O)c3cccs3)C(=O)c3ccccc3C2=O)CC1,x,x,24.3%[9.22 µM],x,13.0%[10 µM],x
O=C(CN1C(=O)C(=O)c2ccccc21)NCCc1ccccc1,x,x,-22.5%,0.0891µM*,6.4%,0.0631µM*
COc1ccc(S(=O)(=O)NCC2CCCN(C(=O)c3ccccc3)C2)cc1 (configuration not stated),x,x,3.9%[9.22 µM],0.199µM*,-31.1%[10 µM],0.199µM*
Cc1ccc(NNC(=O)c2ccno2)cc1C,x,x,-0.9%[9.22 µM],x,16.1%[10 µM],x
Cc1c(Cl)cccc1NC(CC(=O)c1ccccc1)C(=O)O (configuration not stated),-16.1%,u,u,0.316µM*,x,-21.1%
CCC(Sc1nc2cc(OC)c(OC)cc2c(=O)n1Cc1ccco1)C(=O)NCCOC (configuration not stated),-11.9%,-4.1%,3.4%,0.794µM*,-12.3%,0.251µM*
Cc1nc(N[C@@H](Cc2c[nH]c3ccccc23)C(=O)O)c2oc3ccccc3c2n1,u,5.1%,u,-55.3%,-12.1%,x
CC(C)N1CCC(N2CCN(C3CCCC3)CC2CCO)CC1 (configuration not stated),x,-3.2%[46 µM],-16.9%[9.22 µM],0.3%,9.7%[10 µM],x
CCOC(=O)c1c(-c2ccc(C)o2)csc1NC(=O)CN1CCOCC1,u,-2.6%,22.9%[9.22 µM],-12.6%,-9.5%,x
Cc1ccccc1C(=O)N1CCN(c2ccc([N+](=O)[O-])c(N3CCOCC3)c2)CC1,-2.9%,3.4%,12.4%,u,-4.3%,x
O=C1O/C(=C/Br)CCC1c1cccc2ccccc12 (configuration not stated),20µM*,u,x,0.501µM*,x,0.631µM*
CCc1nnc2sc(-c3cc(-c4ccccc4)nc4ccccc34)nn12,-26.6%,2.7%,u,-10.8%,-9.6%,x
